Results filed as inconclusive are left out. A number with no mark means an inactive call. The source made the active and inactive calls. Calls come from the whole dose curve; as a rule, active = well fitted activation curve with a large enough effect in the repeat runs; inconclusive = weak or mixed curves; inactive = flat fitted curve, though single readings scatter.
% is set by controls: 0 for no effect and ±100 for the full control effect; potency is the fitted concentration of half-maximal effect.

The test in a line: Caspase-3/7 induction in HepG2 cells by small molecules, qHTS assay (AID 1346978). Note: nearly all actives have a fitted effect of over 15% in size. The settings on record: HepG2 caspase-3/7 activation, Caspase-Glo luminescence, 17 h; series mostly up to 92.4 µM; caspase activation: at the top concentration. An excerpt:
National Center for Advancing Translational Sciences [NCATS] NIH Chemical Genomics Center [NCGC] U.S. Environmental Protection Agency [EPA] National Institutes of Environmental Health Sciences [NIEHS] National Toxicology Program [NTP] Assay overview: Apoptosis is a process of programmed cell death and plays a central role in the development of multicellular organisms. It is a highly regulated process and induces cell death by activating caspases, which are the members of cysteine aspartic acid-specific protease (caspase) family. Caspases involved in apoptosis are classified by their mechanism of action as initiator caspases (caspase-2, -8, -9 and -10) and executioner caspases (caspase-3, -6, and -7). Inhibition of apoptosis results in number of cancers, autoimmune diseases, inflammatory diseases and viral infection. To identify small molecule compounds that induce apoptosis, a homogeneous, luminescent Caspase-Glo 3/7 assay was used. Wild type HepG2 cells were used to screen Tox21 libraries for identifying caspase-3/7 activity inducers.
Assay Protocol Summary: HepG2 cells were dispensed at 2,000 per well in 5uL of culture medium into white solid bottom 1536-well plates (Corning Life Sciences, Corning, NY) using a Multidrop Combi (Thermo Scientific, Waltham, MA) dispenser. The assay plates were incubated at 37 C and 5% CO2 for 5hr, and then 23nL of compounds dissolved in DMSO and positive control were transferred using a Pintool station (Wako, San Diego, CA). The assay plates were incubated at 37C and 5% CO2 for 17hr. For caspase-3/7 activity read, 4uL of Caspase-Glo 3/7 reagent (Promega Corporation, Madison, WI) was added to each well of the assay plates using Flying Reagent Dispenser (FRD, Aurora Discovery, San Diego, CA) and incubated the assay plates at room temperature for 30min. The luminescence signal was quantified using a ViewLux plate reader (Perkin Elmer, Shelton, CT).
For orientation: In qHTS, concentration-response curves come from the screen itself.
As to `Cc1ccc(NC(=O)N(C)C)cc1NC(=O)N(C)C`, the “caspase activation” value is -0.666%. Same read-out and setting: to `COC(=O)Nc1nc2ccc(C(=O)C3CC3)cc2[nH]1` belongs -2.34% [at 42.5 µM]. Still for that read-out and setting: to `CC(=O)OCCC1CCCCC1` belongs 1.38%; to `CCCCCCCC(=O)OCCCCCC`, -0.176%; to `CC(C)(O)c1coc(S(=O)(=O)NC(=O)Nc2c3c(cc4c2CCC4)CCC3)c1`, 2.79%. On to `CO[C@@H]1[C@@H](OC)[C@H](C)[C@@](O)(CC(=O)O)O[C@H]1[C@H](C)[C@H]1O[C@@]2(CC[C@@](C)([C@H]3CC[C@@](C)([C@@H]4O[C@@H]([C@H]5O[C@](C)(O)[C@H](C)C[C@@H]5C)C[C@@H]4OC4C[C@H](OC)[C@@H](OC)[C@H](C)O4)O3)O2)C[C@H](O)[C@H]1C` (stereo not given in full), for which the “caspase activation” value was 4.98% [at 42.5 µM]. Same read-out and setting: the same measure for `CCN(CC)c1cccc(O)c1`: 0.416%; for `COc1ccc(-n2nc(C(F)F)cc2-c2ccc(S(C)=O)cc2)cc1` (stereo not given): 0.346%; for `CCCCCCCCCCCCCOS(=O)(=O)O`: -4.26%. Consider `COc1ccc(/C=C/C(=O)c2ccc(OC)cc2OC)cc1`, for which the Potency is 10.6 µM (active). Consider `Cc1ccc2c(c1[N+](=O)[O-])C(=O)c1ccccc1C2=O`, for which the Potency was 5.99 µM (active). As to `NC(=O)c1ccccc1[N+](=O)[O-]`, the “caspase activation” value was 0.342%.

For `O=C(c1ccccc1)C1CCC1`, the “caspase activation” value was -0.0101%. On the same count and under the same terms, the same measure for `CCC(C)(C)C(=O)O`: -2.56%; for `Nc1ccc(NC(=O)c2ccc(N)cc2)cc1`: -4.84%. For `O=S(=O)(O)CO`, the “caspase activation” value was -0.34%. Still for that read-out and setting: the same measure for `SCCc1cnccn1`: -0.0173%; for `COC(=O)C1=C(C)NC(C)=C(C(=O)OC(C)(C)CN(C)CCC(c2ccccc2)c2ccccc2)C1c1cccc([N+](=O)[O-])c1` (stereo not given): 1.86% [at 42.5 µM]. On the same count and under the same terms, the same measure for `CCC1CCC(CCC(=O)O)C1` (stereo not given): -2.38%; for `Cc1ccc(N(CCO)CCO)cc1`: 0.576%. Still for that read-out and setting: to `CCC(Cl)CC(Cl)C(Cl)C(Cl)C(Cl)C(C)Cl` (stereo not given) belongs -16.4% [at 19 µM]; to `Nc1nc(-c2ccc([N+](=O)[O-])cc2)cs1`, -8.17%; to `Nc1c(Cl)cc(Cl)cc1[N+](=O)[O-]`, -0.27%. For the compound `CC(CCc1ccc(O)cc1)NCCc1ccc(O)c(O)c1` (stereo not given), the “caspase activation” value is -0.371% [at 42.5 µM].

On to `O=C(O)CCC(=O)OC[C@@H](NC(=O)C(Cl)Cl)[C@H](O)c1ccc([N+](=O)[O-])cc1`, for which the “caspase activation” value is -0.512% [at 42.5 µM]. Still for that read-out and setting: to `CC(C)N(C)C` belongs 0.875%; to `COc1cc(NC(C)CCCN)c2ncccc2c1` (stereo not given), -1.97% [at 42.5 µM]. The same measure, in the same setting: to `C=C(C)C(=O)OCCC(F)(F)C(F)(F)C(F)(F)C(F)(F)C(F)(F)C(F)(F)F` belongs 0.547%; to `CC1=CC[C@@]23C[C@@H]1C(C)(C)[C@@H]2CC[C@H]3C`, -0.854%. Take `CC(C)COC(=O)c1ccc(O)cc1`: the “caspase activation” value was 5.08%. Take `CCN(Cc1cccc(S(=O)(=O)O)c1)c1ccc(C(=C2C=CC(=[N+](CC)Cc3cccc(S(=O)(=O)O)c3)C=C2)c2ccc(O)cc2S(=O)(=O)[O-])cc1`: the “caspase activation” value was -14.8% [at 42.5 µM]. Still for that read-out and setting: the same measure for `CC(C)(O)CCc1ccccc1`: 0.302%. Consider `CCCCCCCCCCCCCOC(=O)CCSCCC(=O)OCCCCCCCCCCCCC`, for which the caspase activation was 0.0624% [at 19 µM]. On the same count and under the same terms, to `CCC(CO)(CO)CO` belongs 0.165%; to `COc1cc(NCc2ccc3nc(N)nc(N)c3c2C)cc(OC)c1OC`, -1.17% [at 42.5 µM]. Same read-out and setting: the same measure for `COC(C)(C)OC`: 0.802%. Same read-out and setting: the same measure for `CCc1ccc(C)cc1`: 0.479%.

For `O=C(CCS)OCC(COC(=O)CCS)(COC(=O)CCS)COC(=O)CCS`, the “caspase activation” value was -0.0192%. As to `CCCOC(=O)c1c(Cl)c(Cl)c(Cl)c(Cl)c1C(=O)OCCC`, the “caspase activation” value was 0.0967%. Same read-out and setting: the same measure for `CCOC(=O)N1CCC(Nc2ccc(Cl)cc2N)CC1`: 8.15% [at 42.5 µM].

Values taken from PubChem BioAssay (Tox21).
